Activity calls are given as the source filed them. How the source made its calls, unless noted: active means hit-call score of the fitted dose curve at least 0.9, where 1 is the maximum; inactive means score below 0.9.

Test system in the first assay: not listed separately
The experiment in a line: CCTE_Deisenroth_H295R-HTRF_384WELL_ESTRADIOL: CCTE's H295R-HTRF Assay Evaluation of Estradiol Concentration, Deisenroth Lab (AID 2284361). The note with it: actives raise or lower the signal. Put shortly:
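H295R cells exposed 48 h to chemicals at 0.001 - 100 uM final (nine points, triplicate); estradiol in conditioned medium measured by HTRF immunoassay, fitted bidirectionally versus DMSO. Viability by CellTiter-Glo on same plates.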
`CCCCC(CC)COC(=O)c1ccccc1C(=O)OCC(CC)CCCC` (stereo not given): the call was inactive. The AC50 is the concentration giving half of the maximal activity seen. For the molecule `CCNc1nc(Cl)nc(NC(C)C)n1`, the AC50 was 9.8 µM (active). For the molecule `CCCCNC(=O)n1c(NC(=O)OC)nc2ccccc21`, the call was inactive. `COc1nc(NC(C)C)nc(NC(C)C)n1`: the AC50 is 34.6 µM (active).

As for `OC(c1ccc(Cl)cc1)(c1cncnc1)c1ccccc1Cl` (stereo not given), the call was inactive.

Test system in another assay: not listed separately
The experiment in a line: CCTE_Deisenroth_H295R-HTRF_384WELL_TESTOSTERONE: CCTE's H295R-HTRF Assay Evaluation of Testosterone Concentration, Deisenroth Lab (AID 2284373). The note with it: actives raise or lower the signal. In short, it runs like this: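 H295R cells were acclimated 24 h, then exposed 48 h to nine concentrations (0.001–100 uM final) in technical triplicate, n=5. Testosterone in conditioned medium was measured by HTRF (em 620/665 nm). Fitting was bidirectional versus DMSO; CellTiter-Glo viability ran on the same plates.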
Background: Time-resolved FRET reads energy transfer from a long-lived donor to a nearby acceptor.
`CCCCC(CC)COC(=O)c1ccccc1C(=O)OCC(CC)CCCC` (stereo not given): the result was inactive. Still for that read-out and setting: for `CCNc1nc(Cl)nc(NC(C)C)n1` the value was “inactive”; for `CCCCNC(=O)n1c(NC(=O)OC)nc2ccccc21`, “inactive”; for `COc1nc(NC(C)C)nc(NC(C)C)n1`, “inactive”. Same read-out and setting: for `OC(c1ccc(Cl)cc1)(c1cncnc1)c1ccccc1Cl` (stereo not given) the value was “inactive”.

Test system in a further assay: not listed separately
The experiment in a line: CCTE_Deisenroth_H295R-HTRF_384WELL_CTOX: Cytotoxicity Assessment in CCTE's H295R-HTRF Assay, Deisenroth Lab (AID 2284380; active means hit-call score of the fitted dose curve at least 0.9, where 1 is the maximum).
Conditions: not given
In short, it runs like this: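 H295R adrenocortical carcinoma cells plated 24 h, then exposed 48 h to nine-point series 0.001–100 uM final, triplicate, n=5. ATP measured by CellTiter-Glo 2.0 luminescence on same plates after medium collection; loss versus DMSO.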
Regarding `CCCCC(CC)COC(=O)c1ccccc1C(=O)OCC(CC)CCCC` (stereo not given), the outcome was inactive. As for `CCNc1nc(Cl)nc(NC(C)C)n1`, the molecule was classed as inactive.

As for `CCCCNC(=O)n1c(NC(=O)OC)nc2ccccc21`, the AC50 was 5.92 µM (active). `COc1nc(NC(C)C)nc(NC(C)C)n1`: the outcome was inactive. The same measure, in the same setting: under `OC(c1ccc(Cl)cc1)(c1cncnc1)c1ccccc1Cl` (stereo not given) stands “inactive”.

A further assay deals with TTR (gene 7276). The experiment in a line: CCTE_GLTED_hTTR_0.125uM: CCTE's human Transthyretin (hTTR) Inhibition Assay, with 0.125uM TTR, Great Lakes Toxicology and Ecology Division (GLTED) Lab (AID 2284431).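 Further: hits lower the fluorescence signal relative to DMSO baseline.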
Conditions: not given
In short, it runs like this:
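Fluorescence (380 ex, 475 em) reported the ANSA probe remaining bound to 0.125uM human transthyretin. Chemicals were incubated with the protein for 2 hours; activity was scored as loss of signal against DMSO negative control.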
Regarding `C=CC1(C)OC(=O)N(c2cc(Cl)cc(Cl)c2)C1=O` (stereo not given), the AC50 was 1.68 µM (active). The same measure, in the same setting: for `Cc1cc(Cl)ccc1OCC(=O)O` the value was 22.1 µM (active); for `COC(=O)C(C)Oc1ccc(Oc2ccc(Cl)cc2Cl)cc1` (stereo not given), 1.12 µM (active). Same read-out and setting: under `CCCN(CCC)c1c([N+](=O)[O-])cc(S(N)(=O)=O)cc1[N+](=O)[O-]` stands 9.88 µM (active). Still for that read-out and setting: under `CCON=C(CC)C1=C(O)CC(c2c(C)cc(C)cc2C)CC1=O` (stereo not given) stands 9.92 µM (active). With `Cc1ccc(-c2c(Cl)nc(C#N)n2S(=O)(=O)N(C)C)cc1`, the half-maximal activity concentration (AC50) was 0.0946 µM (active).

Regarding `Fc1ccc(Oc2ccnc3cc(Cl)cc(Cl)c23)cc1`, the AC50 is 2.74 µM (active).

For the molecule `O=C(O)COc1nc(Cl)c(Cl)cc1Cl`, the AC50 was 6.69 µM (active). On to `COP(=S)(OC)Oc1nc(Cl)c(Cl)cc1Cl`, for which the AC50 was 0.274 µM (active). Still for that read-out and setting: under `Oc1ccccc1-c1ccccc1` stands 14.2 µM (active).

Values taken from PubChem BioAssay (EPA / NIEHS).
